High-throughput results from PubChem BioAssay.
A selection: hits, their analogues and other compounds. The true share with any hit is near 21%.
Pf growth 48h: inhibits P. falciparum growth in the first generation, 48 h | 5.9% of 310,000 active | Potency, µM (series often up to 28.7 µM), without a hit: top-dose activity change, negative = inhibition, actives largely listed as inhibitors | AID 504832 | P. falciparum luciferase growth in erythrocytes, 48 h; active = well fitted inhibition curve with a large enough effect; inconclusive = small, poorly fitted or top-dose-only effect, or another doubt; inactive = no such curve, though single readings can be large or run the other way; note: potency is the fitted concentration of half-maximal effect; % is set by controls: 0 for no effect and ±100 for the full control effect
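Luciferase-expressing parasites in RBCs, 2% Hct / 0.1% parasitemia final; RPMI 1640 + 0.5% Albumax; 37 C, 5% CO2, one generation; luminescence read-out, lower signal = inhibition.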
NS1 inh: inhibitors of influenza NS1 protein function; 0.4% of 270,000 active; Potency, µM (titrated, usually from 46.1 µM), for the others: top-dose activity, positive = more growth; AID 2326; note: potency is the fitted concentration of half-maximal effect; actives are rising curves; nearly all actives have a fitted effect of over 50% in size
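Read-out: OD600 growth recovery of NS1-expressing budding yeast. Cells grown overnight at 30C in -URA glucose medium, washed, resuspended and diluted 1:100 in 2% galactose assay medium, pH 6.0. Same strain lacking NS1 served as positive control.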
CHX counter: counter-screen hit for Shiga toxin inhibitors, cycloheximide | cell reporter, cycloheximide protein synthesis inhibition counterscreen | max response, % | 12% of 300,000 active; in the data active = max response mostly above about 13%, no sharp cut-off; inactive = mostly below about 14%; note: read at 38.3 µM for the half of the compounds with a filed dose; 0% is about no effect
Pf growth 96h: P. falciparum growth inhibition at 96 hour, primary screen for plastid delayed-death inhibitors; Potency, µM (series often up to 28.7 µM), for the others: at the highest dose activity change, negative = inhibition, hits mostly inhibitors; 6.9% of 320,000 active; P. falciparum luciferase reporter growth, 96 h; AID 504834; active = well fitted inhibition curve with a large enough effect; inconclusive = small, poorly fitted or top-dose-only effect, or another doubt; inactive = no such curve, though single readings can be large or run the other way; note: potency is the fitted concentration of half-maximal effect; % is set by controls: 0 for no effect and ±100 for the full control effect
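Compounds incubated with erythrocytes infected by luciferase-expressing P. falciparum (2% hematocrit, 0.05% parasitemia final) for 96 hours, 37 C in 5% CO2. Growth inhibition scored as decreased luciferase luminescence.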
SARS PLpro yeast: SARS-CoV PLP inhibition in yeast; Potency, µM (highest dose often 32.9 µM), inactives show top-dose activity, positive = growth rescue, actives largely listed as activators; S. cerevisiae expressing SARS-CoV PLpro, growth rescue; 0.19% of 330,000 active; note: potency is the fitted concentration of half-maximal effect; 0% is about no effect; nearly all actives have a fitted effect of over 55% in size
Shiga inhibitor: inhibitors of Shiga toxin in Vero cells. AID 2315. 9.2% of 290,000 active. Vero cells, Shiga toxin protein synthesis inhibition reporter. inhibition, % at 38.7 µM; in the data active = inhibition mostly above about 28%, no sharp cut-off; inactive = mostly below about 43%; note: 0% is about no effect
* marks the source's active call; other numbers are inactive results; i = inactive; u = inconclusive; x = not tested or not shown; + = active, no number. Unless noted, calls come from the whole dose curve.

SMILES	Pf growth 48h	NS1 inh	CHX counter	Pf growth 96h	SARS PLpro yeast	Shiga inhibitor
O=C(Nc1ccccc1)c1ccc2ccccc2n1	i	-3%	49*	446%	-3%	94*
O=C(Nc1cc(Cl)ccc1F)C1=COCCO1	51%	x	x	106%	-2%	x
Cc1cc(C(=O)CN2C(=O)NC(CC(C)C)C2=O)c(C)n1-c1ccccc1F (stereo not drawn)	165%	x	47*	137%	1%	159*
Cc1cc(=O)n2c(-c3ccc(Cl)cc3)csc2n1	-4%	4%	6	-5%	-3%	24
COc1ccc(/C=C2\SC(=O)N(CC(=O)NNC(=O)c3ccccc3O)C2=O)cc1	30%	23%	1	3.3µM*	7%	4
O=C1/C(=C\c2ccco2)CCC/C1=C\c1ccco1	187%	16%	-2	u	-27%	10
Cc1ccc(C2(c3noc(CN4C[C@@H](C)O[C@@H](C)C4)n3)CCCC2)cc1	12µM*	-1%	-3	12µM*	-1%	-5
O=C(/C=C/c1cccc([N+](=O)[O-])c1)c1ccco1	33%	-105%	-1	u	-25%	12
COc1ccc(-c2cc3ccccc3oc2=O)cc1NC(=O)c1ccc([N+](=O)[O-])o1	u	-4%	9	2.6µM*	-12%	15
CSCC[C@H](NC(=O)c1ccc(OCC2CCCO2)cc1)c1nc2ccccc2[nH]1 (stereo partly drawn)	x	x	x	x	-3%	x
Cc1ccc(-c2c[n+](Cc3ccc(Cl)cc3)c3n2CCC3)cc1	0.93µM*	0%	-3	0.29µM*	-1%	12
COc1ccc(/C=C2\CCC(C3CCCC3)C2=O)cc1Cn1cccn1 (stereo not drawn)	-25%	4%	1	2%	-4%	3
Cc1occc1C(=O)NCc1ccccc1	2%	-2%	1	x	1%	30
CC(C)c1ccc(C(=O)OCC(=O)NC2CCCC2)cc1	35%	-5%	27*	42%	-2%	31
CCOC(=O)Cc1c(C)c2ccc(N(CC)CC)cc2oc1=O	3.7µM*	-9%	19*	-14%	5%	100*
Cc1c(C(=O)N2CCCC2)oc2ccc(Br)cc12	49%	-68%	35*	0%	-6%	42*
CC(C)c1ccc(NC(=O)CSc2nc(=O)n(CCCN3CCOCC3)c3c2CCC3)cc1	-13%	x	x	u	3%	x
COc1ccc(CSc2nc(C)cc(=O)[nH]2)cc1	0%	-6%	10	4.7µM*	6%	23
O=C(c1ccccc1)c1ccc(-c2ccc(O)cc2)cc1	90%	-4%	40*	127%	-4%	68*
O=C(O)C1=C[C@H](c2ccc(Br)cc2)C[C@H](OCc2ccc(CO)cc2)O1	43%	3%	1	36%	-1%	-12
COc1ccc(N2C(=O)C(Cl)=C(Nc3ccc(OC)cc3OC)C2=O)cc1	11%	x	44*	27%	-1%	31
COc1ccccc1C1CC(c2ccc(Cl)cc2Cl)Nc2nc(N)nn21 (stereo not drawn)	x	-10%	-3	u	2%	3
Cc1cc(C)n2cc(CSc3ccc(Br)cc3)nc2n1	52%	x	26*	0%	-3%	31*
Cc1oc(C(C)(C)C)cc1C(=O)N1CCN(C(c2ccccc2)c2ccccc2)CC1	5.9µM*	0%	-2	12µM*	-1%	-2
O=C(Nc1ccc(N2CCOCC2)cc1)c1ccc(Cl)c(S(=O)(=O)N2CCCC2)c1	u	x	x	u	-2%	x
SMILES	Pf growth 48h	NS1 inh	CHX counter	Pf growth 96h	SARS PLpro yeast	Shiga inhibitor
CCn1ncc(Br)c1C(=O)Nc1nccs1	-15%	1%	-3	x	2%	15
Nc1cc(N)nc(SCc2ccccc2)n1	156%	-13%	41*	210%	-5%	53*
Oc1ccc(/C=C/c2cnccn2)cc1	88%	-4%	34*	2%	2%	94*
COc1ccc(CCNC(=O)C/C(C)=N/NC(=O)c2ccc(N)cc2)cc1OC	40%	-1%	12*	u	0%	27
CC(=O)OCCNC(=O)c1cc2ccccc2oc1=O	13%	5%	6	1.7µM*	6%	-9
Cc1ccc(CNC(=O)c2ccc(C)c(S(=O)(=O)N3CCCCC3)c2)cc1	u	x	x	u	3%	x
COc1ccc2oc(-c3ccc(C)c(NC(=O)c4ccc(N5CCOCC5)c([N+](=O)[O-])c4)c3)nc2c1	126%	10%	59*	u	3%	134*
O=c1nc2n(c3ccc(Br)cc13)CCS2	26%	0%	1	-18%	-6%	6
CCN1CCN(c2nc3ccccc3nc2C(C#N)C(=O)OCc2ccccc2)CC1 (stereo not drawn)	12µM*	-9%	-8	u	-4%	-19
O=C(CSc1nnc(NC(=O)c2ccccc2)s1)NCC1CCCO1 (stereo not drawn)	14%	6%	30*	103%	-6%	36*
Cc1ccc(-c2csc(SCC(=O)c3c(N)n(C4CC4)c(=O)[nH]c3=O)n2)cc1	1%	x	x	-2%	-2%	x
CCOC(=O)Cc1c(C)nc2c(-c3ccc(Cl)cc3)c[nH]n2c1=O	u	-9%	-2	51%	2%	25
Cc1ccc(C)c(NC(=O)COC(=O)c2nc(Cl)ccc2Cl)c1	4%	x	x	5%	-8%	x
COc1ccnc2c1c(=O)n(Cc1ccc(Cl)cc1)c(=O)n2C	-19%	-110%	1	-29%	-77%	21
C/C(=N\Nc1cccc(Cl)c1)c1ccc(-n2ccnc2)cc1	u	4%	-6	12µM*	-22%	-1
Cc1cccc(N2CC(C(=O)Nc3nnc(SCCN4CCOCC4)s3)CC2=O)c1 (stereo not drawn)	-14%	-8%	-3	u	-1%	-5
COc1cc2c(cc1OC)-c1cc(Nc3ccccc3)nc(=O)n1CC2	u	-7%	-4	u	0%	1
NC(=O)c1nsc(C(=O)N(c2ccccc2)C(C(=O)NCC2CCCO2)c2ccc3ncccc3c2)c1N (stereo not drawn)	12µM*	-15%	-7	u	3%	-9
COc1ccc(C2=NOC(C(=O)Nc3ccc4c(c3)OCCO4)C2)cc1OC (stereo not drawn)	u	-2%	11	u	0%	18
Cc1nnc(SCC(=O)Nc2cccc(S(=O)(=O)N(C)c3ccccc3)c2)s1	-8%	-2%	38*	u	-4%	-67
O=C(NCc1ccco1)c1ccc(C(F)(F)F)cc1	10%	x	2	11%	-9%	13
